From the OligoGym collection

Molecular target: SLC7A13
Assay: pooled miR-30 sensor sort-seq; sequence = guide strand
Conditions: shRNA
Note: reference of the scale not given here.

Row | Sequence | sensor-assay potency score (higher = more potent)
1 | TAAATAAACTACAGTCACCAGA | -0.342
2 | TAATCCGCTGAGAACTAACAGA | -0.752
3 | AAATCGTTCTACATTCTCCTTT | 0.252
4 | TAATTGTAAATAGCAAGTCATC | -1.71
5 | ATCATTAATAATATAGACCATA | -1.16
6 | TAGTATTGAGCTCCACTGCATG | -1
7 | TTAACCTTGATTTGGAATCTGA | 0.0155
8 | TATGCCAACACACCTTTGGGGG | -0.996
9 | ATATAGACCATAATGAACCCGT | -0.357
10 | TTAATAAGCAAAAAACTTGTGC | -0.255
11 | TTCAGCATCAAAAGCATTCTGA | -0.117
12 | TTATCAGGAACACTACTCCAGT | -0.614

Molecular target: SLC8A1
Assay: as above
Conditions: shRNA

Row | Sequence | sensor-assay potency score (higher = more potent)
13 | TCTTACAGTAATATGATCCAGT | 0.348
14 | TTTATCTGGATGCTTCTGCTTA | -0.388
15 | TATCACAACAACATTTCCGAAC | -0.676
16 | TTAATCTTCCTTGTCTCTCCGT | 0.395
17 | TTGAACATGATGATGCCCCTGG | 0.652
18 | TTGTCTTGGTGGTCTCTCCATT | -0.926
19 | ATGTTCTCTAGCATGAACCTTC | -0.822
20 | TTGTAAAACAGAAGTCTCCTAT | 0.149
21 | TAATCTTCCTTGTCTCTCCGTC | 0.74
22 | TTCTCTAGCATGAACCTTCCTG | -0.164
23 | TAAAACTGACAGACAATCCCAA | 0.165

Molecular target: SLC8A3
Assay: as above
Conditions: shRNA

Row | Sequence | sensor-assay potency score (higher = more potent)
24 | TTGATCAGTTTGTCCACCGTAG | 0.465
25 | TTCTGCTGCATGTTTCTTCAGG | -0.419
26 | TACAAGAGCACGCTGATGCAGA | -0.14
27 | TTTCTTAATTGTCACCTCCCTC | -0.959
28 | TATTTGTAGAAGAGCAGTCGTT | -0.77
29 | TTGTAGTCCACATACATGGTCT | -0.435
30 | TGATCTTGCGAGTCTCTCCGTC | -0.247
31 | TTTGTATCTGACTTGATTCAAC | -0.929
32 | TTGATCTTGCGAGTCTCTCCGT | -0.572
33 | TTAAATACTGTGTAAAGTCGGT | -0.0881
34 | TTTGTAGTCCACATACATGGTC | -0.363

Molecular target: SLC9A10
Assay: as above
Conditions: shRNA

Row | Sequence | sensor-assay potency score (higher = more potent)
35 | TATCGGAAAATCTTTCTCCTTT | -0.118
36 | TTCGTAACAGACAATCTTCTAC | 0.0134
37 | TATATGAACAAATTCCACCCAC | -0.00398
38 | TTGAAATGTGCAACAAACCGAT | 0.415
